Test results published in PubChem BioAssay (NCI).
Compounds without any hit were thinned out: in the full panel of roughly 83,000, 20% have a hit.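 Growth was measured after 48 h exposure to one concentration of compound in 96-well plates. Values under 10 count as active.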 A number with no mark means an inactive call. Calls of active or inactive are those of the source.

Key:
Assay in all cases: NCI-60 one-dose screen, 48 h (100 = growth as untreated, 0 = no growth, -100 = all killed)
Details in all cases: 10 µM unless noted
SK-MEL-2 melanoma = test system: SK-MEL-2 melanoma
EKVX NSCLC = test system: EKVX NSCLC
SN12C renal = test system: SN12C renal
UO-31 renal = test system: UO-31 renal
TK-10 renal = test system: TK-10 renal
ACHN renal = test system: ACHN renal
CAKI-1 renal = test system: CAKI-1 renal
A498 renal = test system: A498 renal
CCRF-CEM leukemia = test system: CCRF-CEM leukemia
MOLT-4 leukemia = test system: MOLT-4 leukemia
SR leukemia = test system: SR leukemia
RPMI-8226 leukemia = test system: RPMI-8226 leukemia
OVCAR-8 ovarian = test system: OVCAR-8 ovarian
OVCAR-5 ovarian = test system: OVCAR-5 ovarian
OVCAR-4 ovarian = test system: OVCAR-4 ovarian
SK-OV-3 ovarian = test system: SK-OV-3 ovarian
IGROV1 ovarian = test system: IGROV1 ovarian
OVCAR-3 ovarian = test system: OVCAR-3 ovarian
HS 578T breast = test system: HS 578T breast
NCI/ADR-RES ovarian = test system: NCI/ADR-RES ovarian

SMILES | growth (SK-MEL-2 melanoma) [%] | growth (EKVX NSCLC) | growth (SN12C renal) | growth (UO-31 renal) [%] | growth (TK-10 renal) [%] | growth (ACHN renal) | growth (CAKI-1 renal) [%] | growth (A498 renal) | growth (CCRF-CEM leukemia) | growth (MOLT-4 leukemia) | growth (SR leukemia) | growth (RPMI-8226 leukemia) | growth (OVCAR-8 ovarian) | growth (OVCAR-5 ovarian) [%] | growth (OVCAR-4 ovarian) | growth (SK-OV-3 ovarian) [%] | growth (IGROV1 ovarian) | growth (OVCAR-3 ovarian) | growth (HS 578T breast) [%] | growth (NCI/ADR-RES ovarian) [%]
CC(C)C(=O)Nc1ncc(C(=O)NCCN(Cc2ccccc2)C(=O)c2ccc(S(=O)(=O)Nc3ccccc3)cc2)s1 | 97.8 | 97.6% | 91.4% | 80.2 | 100 | 101% | 92.4 | 87.7% | 96.2% | 75.1% | 100% | 97.6% | 102% | 97.7 | 112% | 110 | 105% | 106% | 87.1 | 101
O=C(Nc1ncc(Cc2cc(C(F)(F)F)ccc2Cl)s1)C(=S)N1CCOCC1 | 104 | 83% | 96.2% | 69.5 | 88.5 | 99.4% | 67.1 | 90.3% | 92.3% | 93% | 92.1% | 81.9% | 95.2% | 94.7 | 84.5% | 92 | 84.3% | 105% | 92.6 | 91.3
O=C(Nc1ncc(Cc2ccccc2Cl)s1)c1ccc2c(c1)OCCO2 | 39.8 | 33.8% | 30.2% | 51.9 | 46.2 | 37.3% | 20 | -0.0402% (active) | 6.45% (active) | 7.02% (active) | 5.14% (active) | 19.3% | 24.2% | 33.2 | 43.5% | 32.5 | 28.4% | -14.4% (active) | 19.8 | 14.5
CC(C)(C)n1cc(-c2ccnc(NCCNS(=O)(=O)c3ccc(C(F)(F)F)cc3)c2)c(-c2ccccc2)n1 | 105 | 73.9% | 86% | 58.9 | 104 | 102% | 90.6 | 61.7% | 74.6% | 72.2% | 35.9% | 81.1% | 89.2% | 108 | 84.8% | 97.8 | 97.3% | 94.5% | 99.6 | 91.5
C#CCOc1cccc(Nc2ncnc3c(NC(=O)CCl)cccc23)c1 | 36.5 | -19.8% (active) | 6.82% (active) | 35.4 | 63.7 | -72.4% (active) | 54.9 | 101% | -57.5% (active) | -12.7% (active) | -39.4% (active) | -40.2% (active) | -0.718% (active) | 67.6 | -27% (active) | 81.7 | -58.9% (active) | -79% (active) | 50.6 | 18.8
O=c1[nH]c(CN2CCN(c3ccccc3)CC2)nc2c(Br)cc(Br)cc12 | 91.2 | 96.3% | 110% | 77.8 | 120 | 101% | 99.7 | 121% | 88.9% | 89.6% | 3.49% (active) | 96.6% | 104% | 95.3 | 105% | 96.4 | 29.4% | 103% | 91.7 | 104
COc1ccc(Nc2nccc(Nc3ccc4[nH]ncc4c3)n2)cc1 | 29.8 | 50.9% | 43.4% | 15.9 | 19.3 | 29.2% | 38.3 | 36.5% | -1.69% (active) | 1.45% (active) | 4.38% (active) | 2.72% (active) | 9.36% (active) | 52.1 | 33.3% | 52.1 | 50.6% | 48.9% | 46.7 | 17.7
